# Assay results published in PubChem BioAssay AID624483 (NMMLSC, 2012).
# Several values for one entry are separate records, joined by “and”; a condition that tells them apart may be missing. Equal entries are not always repeated. The campaign covered roughly 360,000 compounds. About 11,000 (3.1%) were called active. About 2% were inconclusive and are not listed. Cut-off read from the data, not from the text of the source: active = fluorescence intensity above about 16000; inconclusive = no clear call, values can overlap the other calls; inactive = below that. The list comes from a sample in which actives are over-represented; it also holds similar structures and randomly drawn compounds.
# Experiment: compound fluorescence in toxin protease inhibitor counterscreen, primary screen, artefact control for toxin protease inhibitor project, biochemical, multiplex microsphere, HTS (AID 624483)
# Details: compound autofluorescence counterscreen, microsphere flow cytometry; stronger effect = higher value
row,SMILES,fluorescence intensity
1,CC(=O)Nc1cnc(-c2ccc(O)cc2C)cn1,3960 (inactive)
2,CCOC(=O)[C@H]1Nc2ccc(Cl)cc2[C@@H]2[C@H]1C1CC(c3ccccc31)N2C(=O)OCc1ccccc1 (stereo partly specified),4370 (inactive)
3,O=C(c1ccco1)N1CCN(C(=O)C2c3ccccc3Oc3ccccc32)CC1,10300 (inactive)
4,C[C@H](NC(=O)CC[C@H]1O[C@@H](n2ccc(=O)[nH]c2=O)[C@H](O)[C@@H]1O)c1cccc2ccccc12,5050 (inactive)
5,CCOC(=O)N1CCN(C(=O)c2cn(C)c3ccc(S(=O)(=O)N(CC)CC)cc3c2=O)CC1,2950 (inactive)
6,Cc1[nH]c(C)c(S(=O)(=O)N2CCN(c3cccc(C(F)(F)F)c3)CC2)c1C(=O)N1CCCCC1,5140 (inactive)
7,CC(NC(=O)c1ccco1)C(=O)Nc1nc(-c2ccccn2)cs1 (stereo unspecified),20700 (active)
8,CNc1nnc(-c2ccco2)s1,4180 (inactive)
9,CC1=C(C(N)=O)C(c2ccc(F)cc2)n2nc(CCCO)nc2N1 (stereo unspecified),3660 (inactive)
10,CC1(C)CC(=O)C/C(=N\NC(=O)c2cccs2)C1,2600 (inactive)
11,COc1ccc2cc(C(=O)NCC3CCCO3)[nH]c2c1 (stereo unspecified),3630 (inactive)
12,CCOC(=O)C1CCN(C(=O)Nc2cccc(OC)c2)CC1,3130 (inactive)
13,c1nnc2c3c4c(sc3ncn12)CCC4,23300 (active)
14,O=C1c2ccccc2C(c2nc3ccccc3[nH]2)N1c1ccccc1 (stereo unspecified),6040 (inactive)
15,COc1ccc(-c2nc3cc(C)ccn3c2NC2CCCCC2)cc1SC1CCCCC1,20700 (active) and 26600 (active)
16,COc1ccc(C)cc1S(=O)(=O)NC1CCCCC1,20200 (active)
17,CN(C)c1ccnc(Oc2ccc(F)cc2)c1C#N,8110 (inactive)
18,CSCCC(c1nnnn1Cc1ccccc1)N1CCN(C/C=C/c2ccccc2)CC1 (stereo unspecified),6070 (inactive)
19,O=C(OCc1nc2ccccc2[nH]1)C1CCCCC1,2190 (inactive)
20,COCOc1cccc(CN2CCC(C)(Oc3ccc(SC)cc3)C2)c1 (stereo unspecified),3010 (inactive)
21,CCOc1ccc(NC(=O)N(CC(C)C)CC(C)C)cc1,20300 (active)
22,Cc1cc(-c2ccccc2)nc(N2CCC(C(=O)NC34CC5CC(CC(C5)C3)C4)CC2)n1,3890 (inactive)
23,Cc1ccc(CNC(=O)Nc2nnc([C@H]3C[C@H](O)[C@@H](CO)O3)s2)cc1,2810 (inactive)
24,COc1ccc(-c2nc3cnccn3c2NC2CCCCC2)cc1-c1cccc(Cl)c1,6580 (inactive) and 3860 (inactive)
25,CCCc1cc(=O)[nH]c(SCC(=O)Nc2ccc(C(=O)Nc3ccccc3OC)cc2)n1,3560 (inactive)
26,N#CC1=C(N)Oc2cc(N)ccc2C1c1ccccc1 (stereo unspecified),4230 (inactive)
